Measured values as given in the supplement of paper PMC9446081.
The whole screen tested about 39,000 compounds, of which about 220 (0.56%) showed activity. The list comes from a sample in which actives are over-represented; it also holds similar structures and randomly drawn compounds. Values without a mark were called inactive.

Test system: Escherichia coli K-12 BW25113
Assay: relative growth (OD600 normalised to plate interquartile mean) (fraction); higher = less growth inhibition, active = 0.2 or less
Conditions: 50 µM; LB; incubation time: overnight (16-24 h)
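Also: Wild-type cells incubated without shaking, value is the mean of two biological replicates.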

Going from `C[C@@H]1CCCCO[C@H](CN(C)Cc2ccc(C(F)(F)F)cc2)[C@H](C)CN([C@H](C)CO)C(=O)c2cc(NS(=O)(=O)c3ccc(F)cc3)ccc2O1` to `C[C@@H]1CN([C@H](C)CO)C(=O)c2cc(NS(=O)(=O)c3ccc(F)cc3)ccc2O[C@@H](C)CCCCO[C@H]1CN(C)Cc1ccccc1`, the relative growth falls from 1.02 to 0.999.

First: C[C@@H]1CN([C@@H](C)CO)C(=O)c2cc(-c3ccc(F)cc3)cnc2O[C@@H]1CN(C)C(=O)Cc1ccccn1
Second: C[C@@H]1CN([C@@H](C)CO)C(=O)c2cc(-c3cccc(C(=O)N(C)C)c3)cnc2O[C@H]1CN(C)C(=O)Cc1ccccn1
The relative growth of the first is lower: 0.977 for the first, 0.986 for the second.

Compared with `Cc1ccc(S(=O)(=O)N(C)C[C@@H]2Oc3c(NS(=O)(=O)c4ccc(F)cc4)cccc3C(=O)N([C@H](C)CO)C[C@@H]2C)cc1`, `CC(C)NC(=O)N(C)C[C@@H]1Oc2c(NS(=O)(=O)c3ccc(Cl)cc3)cccc2C(=O)N([C@@H](C)CO)C[C@@H]1C` is higher in relative growth: 1.01 for the first, 1.09 for the second.

Going from `COc1ccc(S(=O)(=O)N(C)C[C@H]2Oc3cc(C#CC4CCCC4)ccc3S(=O)(=O)N([C@@H](C)CO)C[C@H]2C)cc1` to `COc1ccc(C#Cc2ccc3c(c2)O[C@@H](CN(C)C(=O)CN2CCOCC2)[C@@H](C)CN([C@H](C)CO)S3(=O)=O)cc1`, the relative growth falls from 1.04 to 0.997.

Compared with `COc1ccc(CN(C)C[C@H]2Oc3ccc(NC(=O)Nc4ccc(C(F)(F)F)cc4)cc3CC(=O)N([C@@H](C)CO)C[C@H]2C)cc1`, `C[C@H](CO)N1C[C@H](C)[C@H](CN(C)C(=O)Nc2ccc(C(F)(F)F)cc2)Oc2ccc(NS(=O)(=O)c3ccc(F)cc3)cc2C1=O` is higher in relative growth: 0.99 for the first, 0.994 for the second.

Compared with `C[C@@H]1CCCCO[C@@H](CN(C)C(=O)Nc2ccc(C(F)(F)F)cc2)[C@H](C)CN([C@H](C)CO)C(=O)c2cc(NS(=O)(=O)c3cccs3)ccc2O1`, `C[C@@H]1CCCCO[C@H](CN(C)C(=O)Nc2ccc(C(F)(F)F)cc2)[C@@H](C)CN([C@@H](C)CO)C(=O)c2cc(NC(=O)c3ccncc3)ccc2O1` is lower in relative growth: 1.03 for the first, 0.979 for the second.

First: O=C(O)[C@H]1O[C@@H](Oc2c(-c3ccc(O)cc3)oc3cc(O)cc(O)c3c2=O)[C@H](O)[C@@H](O)[C@@H]1O
Second: CC1(C)SC2C(NC(=O)C(N)c3ccc(O)cc3)C(=O)N2C1C(=O)O (stereo unspecified)
The relative growth of the first is lower: 1.01 for the first, 1.1 for the second.

Compared with `C[C@H]1CN([C@@H](C)CO)S(=O)(=O)c2ccc(-c3cncnc3)cc2O[C@@H]1CN(C)C(=O)NC1CCCC1`, `C[C@H](CO)N1C[C@H](C)[C@H](CN(C)C(=O)c2ccncc2)OCCCC[C@H](C)Oc2ccc(NS(C)(=O)=O)cc2C1=O` is higher in relative growth: 1 for the first, 1.02 for the second.

Compared with `CCC(=O)Nc1cnc(OC)nc1OC`, `COc1cc(N)ccn1` is higher in relative growth: 1.01 for the first, 1.07 for the second.

First: CN(C)CCCNC(=O)C[C@@H]1CC[C@@H]2[C@@H](COc3ccc(NC(=O)c4cccc(F)c4)cc3C(=O)N2C)O1
Second: COc1ccc(C(=O)Nc2ccc3c(c2)C(=O)N(C)[C@@H]2CC[C@H](CC(=O)NCC4CC4)O[C@@H]2CO3)cc1
The relative growth of the first is lower: 0.965 for the first, 0.982 for the second.

First: COC(=O)C(=C1OC(=O)C(c2ccccc2)=C1O)c1ccccc1
Second: C(=C\c1ccccc1)/CSc1ncnc2c1oc1ccccc12
The relative growth of the first is lower: 0.951 for the first, 1.02 for the second.

Going from `CC(O)C1C(=O)N2C(C(=O)[O-])=C(SC3Cn4cnc[n+]4C3)C(C)C12` (stereo unspecified) to `C[C@@H](O)[C@H]1C(=O)N2C(C(=O)O)=C(SCCNC=N)C[C@H]12`, the relative growth rises from 0.307 to 1.01.

First: C[C@@H]1CN([C@@H](C)CO)C(=O)c2cc(NS(=O)(=O)c3ccc(F)cc3)ccc2O[C@@H](C)CCCCO[C@H]1CN(C)Cc1ccccc1
Second: Cc1ccc(S(=O)(=O)Nc2ccc3c(c2)C(=O)N([C@H](C)CO)C[C@@H](C)[C@@H](CN(C)C(=O)c2ccccc2)OCCCC[C@H](C)O3)cc1
The relative growth of the first is lower: 0.979 for the first, 1.01 for the second.

Compared with `C[C@@H]1CCCCO[C@@H](CN(C)C(=O)Nc2ccc3c(c2)OCO3)[C@@H](C)CN([C@@H](C)CO)C(=O)c2cc(NS(=O)(=O)c3ccccc3)ccc2O1`, `C[C@@H]1CCCCO[C@@H](CN(C)S(C)(=O)=O)[C@H](C)CN([C@H](C)CO)C(=O)c2cc(NS(=O)(=O)c3ccccc3)ccc2O1` is lower in relative growth: 1.01 for the first, 0.997 for the second.

First: C[C@@H]1CN([C@H](C)CO)C(=O)c2ccccc2-c2ccccc2CO[C@@H]1CN(C)S(=O)(=O)c1cn(C)cn1
Second: Cc1ccc(S(=O)(=O)Nc2ccc3c(c2)C(=O)N([C@@H](C)CO)C[C@H](C)[C@@H](CN(C)S(=O)(=O)c2cn(C)cn2)O3)cc1
The relative growth of the first is higher: 0.997 for the first, 0.932 for the second.

First: O=C(C[C@H]1CC[C@H]2[C@@H](COC[C@@H](O)CN2S(=O)(=O)c2ccccc2)O1)N1CCOCC1
Second: CN(C)CCCNC(=O)C[C@H]1CC[C@H]2[C@@H](COC[C@@H](O)CN2C(=O)c2cc(Cl)cc(Cl)c2)O1
The relative growth of the first is lower: 0.964 for the first, 0.968 for the second.

Going from `CC1(C)S[C@@H]2[C@H](NC(=O)[C@H](N)c3ccc(O)cc3)C(=O)N2[C@H]1C(=O)O` to `CC1(C)S[C@H]2[C@@H](NC(=O)[C@@H](N)c3ccccc3)C(=O)N2[C@@H]1C(=O)O`, the relative growth rises from 0.516 to 1.01.

Compared with `CC1(C)SC2C(NC(=O)C(N)c3ccccc3)C(=O)N2C1C(=O)[O-].[Na+]` (stereo unspecified), `OC[C@@H](O)[C@H]1O[C@H](c2ccccc2)OC[C@@H]1O` is lower in relative growth: 1.06 for the first, 1.05 for the second.

Compared with `O=C(C[C@H]1C[C@H]2c3cc(NS(=O)(=O)c4ccc(F)cc4)ccc3O[C@H]2[C@H](CO)O1)NCc1ccccn1`, `COCCNC(=O)C[C@H]1C[C@H]2c3cc(NS(C)(=O)=O)ccc3O[C@H]2[C@H](CO)O1` is higher in relative growth: 0.998 for the first, 1.01 for the second.

`COc1ccc(S(=O)(=O)Nc2ccc3c(c2)C(=O)N([C@H](C)CO)C[C@@H](C)[C@@H](CN(C)C(=O)Nc2c(C)noc2C)O3)cc1` and `Cc1noc(C)c1S(=O)(=O)Nc1ccc2c(c1)C(=O)N([C@H](C)CO)C[C@@H](C)[C@H](CN(C)S(=O)(=O)c1ccc(Cl)cc1)O2` are the same in relative growth: 1 for the first, 1 for the second.

`CSC1=N[C@@]2(C)CCCC[C@@H]2c2c1ccc1ccccc21` and `C[C@H](CO)N1C[C@H](C)[C@H](CN(C)Cc2ccccc2)OCCCC[C@H](C)Oc2ccc(NC(=O)C3CCCCC3)cc2C1=O` are the same in relative growth: 1.01 for the first, 1.01 for the second.

Compared with `NCCCC[C@@H](N)C(=O)N[C@@H](Cc1c[nH]c2ccccc12)C(=O)N[C@@H](CCCCN)C(=O)O`, `C[C@H](NC(=O)[C@@H](Cc1ccc2ccccc2c1)NC(=O)[C@@H](C)N)C(=O)N[C@@H](Cc1c[nH]c2ccccc12)C(=O)N[C@H](Cc1ccccc1)C(=O)N[C@@H](CCCCN)C(N)=O` is lower in relative growth: 0.994 for the first, 0.98 for the second.

First: CC(=CC(=O)OCCCCCCCCC(=O)O)CC1OCC(CC2OC2C(C)C(C)O)C(O)C1O (stereo unspecified)
Second: CCC1OC(=O)CC(O)C(C)C(OC2OC(C)C(OC3CC(C)(O)C(O)C(C)O3)C(N(C)C)C2O)C(CC=O)CC(C)C(=O)C=CC(C)=CC1COC1OC(C)C(O)C(OC)C1OC.O=C(O)C(O)C(O)C(=O)O (stereo unspecified)
The relative growth of the first is lower: 0.526 for the first, 1.09 for the second.

Compared with `CC[C@H]1OC(=O)C[C@@H](O)[C@H](C)[C@@H](O[C@@H]2O[C@H](C)[C@@H](O[C@H]3C[C@@](C)(O)[C@@H](O)[C@H](C)O3)[C@H](N(C)C)[C@H]2O)[C@@H](CC=O)C[C@@H](C)C(=O)/C=C/C(C)=C/[C@@H]1CO[C@@H]1O[C@H](C)[C@@H](O)[C@@H](OC)[C@H]1OC`, `CCCN(C)C[C@@H]1OCCCC[C@H](C)Oc2ccc(NC(=O)CCC(F)(F)F)cc2C(=O)N([C@@H](C)CO)C[C@@H]1C` is higher in relative growth: 0.971 for the first, 1 for the second.

Going from `Nc1ccccc1C(=O)NCCN1CCNC1=O` to `C[C@H](CO)N1C[C@H](C)[C@H](CN(C)S(C)(=O)=O)Oc2c(NC(=O)c3ccc(-c4nccs4)cc3)cccc2C1=O`, the relative growth falls from 1.01 to 0.995.

`OC[C@@H](O)[C@@H](O)[C@@H](O)[C@@H](O)[C@@H](O)CO` and `C[C@H](CO)N1C[C@H](C)[C@H](CN(C)Cc2ccccc2)Oc2c(NC(=O)Nc3cccc4ccccc34)cccc2C1=O` are the same in relative growth: 1 for the first, 1 for the second.

Going from `c1n[nH]nc1SSc1cn[nH]n1` to `COc1ccc2cc1Oc1ccc(cc1)C[C@H]1c3c(cc4c(c3Oc3cc5c(cc3OC)CCN(C)[C@@H]5C2)OCO4)CCN1C`, the relative growth rises from 0.536 to 0.993.

Molecule `COc1ccc2cc1Oc1ccc(cc1)CC1c3c(cc4c(c3Oc3cc5c(cc3OC)CCN(C)C5C2)OCO4)CCN1C` (stereo unspecified) has a relative growth of 0.844.

For `CN(C)C1C(O)=C(C(N)=O)C(=O)C2(O)C(O)=C3C(=O)c4c(O)ccc(Cl)c4C(O)C3CC12.Cl` (stereo unspecified), the relative growth was 0.0565 (active).
For `CC(O)C1C(=O)N2C(C(=O)O)=C(SC3CNC(C(=O)N(C)C)C3)C(C)C12` (stereo unspecified), the relative growth was 0.0517 (active).
In the case of `CCOC(=O)OC(C)OC(=O)C1N2C(=O)C(NC(=O)C(N)c3ccccc3)C2SC1(C)C.Cl` (stereo unspecified), the relative growth is reported as 0.0511 (active).
For `CC1(C)S[C@@H]2[C@H](NC(=O)[C@H](N)c3ccccc3)C(=O)N2[C@H]1C(=O)OCOC(=O)[C@@H]1N2C(=O)C[C@H]2S(=O)(=O)C1(C)C`, the relative growth was 0.107 (active).
In the case of `CC(N)O.Cc1cc(CC(C)CC(C)(C)C)n(O)c(=O)c1` (stereo unspecified), the relative growth is reported as 0.0449 (active).
With `NCCCC[C@H](NC(=O)[C@@H](NC(=O)[C@H](Cc1c[nH]c2ccccc12)NC(=O)[C@H](CCCCN)NC(=O)[C@H](CCCCN)NC(=O)[C@H](Cc1c[nH]c2ccccc12)NC(=O)[C@H](Cc1c[nH]c2ccccc12)NC(=O)[C@H](CCCCN)NC(=O)[C@@H](N)CCCCN)C(c1ccccc1)c1ccccc1)C(N)=O` the relative growth was 0.149 (active).
`C/C(=C\C(=O)OCCCCCCCCC(=O)O)C[C@@H]1OC[C@H](C[C@@H]2O[C@H]2[C@@H](C)[C@H](C)O)[C@@H](O)[C@H]1O` was tested, and the relative growth was 0.166 (active).
`CC[C@H]1OC(=O)C[C@@H](O)[C@H](C)[C@@H](O[C@@H]2O[C@H](C)C[C@H](N(C)C)[C@H]2O)[C@@H](CC=O)C[C@@H](C)C(=O)/C=C/[C@]2(C)O[C@H]2[C@@H]1C` was tested, and the relative growth was 0.149 (active).
`N[C@@H]1CN(c2c(F)cc3c(=O)c(C(=O)O)cn([C@@H]4C[C@@H]4F)c3c2Cl)CC12CC2` was tested, and the relative growth was 0.0347 (active).
For `Cl.NC1CCN(c2c(F)cc3c(=O)c(C(=O)O)cn(C4CC4)c3c2Cl)C1` (stereo unspecified), the relative growth was 0.0438 (active).
In the case of `COc1ccc2c(c1OC)C(=O)OC2C1c2c(cc3c(c2OC)OCO3)CCN1C.Cl` (stereo unspecified), the relative growth is reported as 0.0513 (active).
